# Results from PubChem BioAssay (Tox21).
# Activity calls are given as the source filed them. Entries that show only a call come without a potency. Calls follow the shape of the dose curve; as a rule, active = well fitted activation curve with a large enough effect in the repeat runs; inconclusive = weak or mixed curves; inactive = flat fitted curve, though single readings scatter.
# Assay: Caspase-3/7 induction in CHO-K1 cells by small molecules, qHTS assay (AID 1346980); also: nearly all actives have a fitted effect of over 15% in size
# Settings: CHO-K1 caspase-3/7 induction, Caspase-Glo luminescence, 17 h; series mostly up to 92.4 µM
# Description: National Center for Advancing Translational Sciences [NCATS]
# NIH Chemical Genomics Center [NCGC]
# U.S. Environmental Protection Agency [EPA]
# National Institutes of Environmental Health Sciences [NIEHS]
# National Toxicology Program [NTP]
# Apoptosis is a process of programmed cell death and plays a central role in the development of multicellular organisms. It is a highly regulated process and induces cell death by activating caspases, which are the members of cysteine aspartic acid-specific protease (caspase) family. Caspases involved in apoptosis are classified by their mechanism of action as initiator caspases (caspase-2, -8, -9 and -10) and executioner caspases (caspase-3, -6, and -7). Inhibition of apoptosis results in number of cancers, autoimmune diseases, inflammatory diseases and viral infection. To identify small molecule compounds that induce apoptosis, a homogeneous, luminescent Caspase-Glo 3/7 assay was used. Wild type CHO-K1 cells were used to screen Tox21 libraries for identifying caspase-3/7 activity inducers.
# CHO-K1 cells were dispensed at 1,500 per well in 5uL of culture medium into white solid bottom 1536-well plates (Corning Life Sciences, Corning, NY) using a Multidrop Combi (Thermo Scientific, Waltham, MA) dispenser. The assay plates were incubated at 37 C and 5% CO2 for 5hr, and then 23nL of compounds dissolved in DMSO and positive control were transferred using a Pintool station (Wako, San Diego, CA). The assay plates were incubated at 37C and 5% CO2 for 17hr. For caspase-3/7 activity read, 4uL of Caspase-Glo 3/7 reagent (Promega Corporation, Madison, WI) was added to each well of the assay plates using Flying Reagent Dispenser (FRD, Aurora Discovery, San Diego, CA) and incubated the assay plates at room temperature for 30min. The luminescence signal was quantified using a ViewLux plate reader (Perkin Elmer, Shelton, CT).
# Potency is read from the fitted curve at half-maximal effect.
SMILES,Potency,caspase-3/7 activation
O=C(O)c1cccc(N(Cc2cccnc2)c2ccc(OC(F)F)c(OC(F)F)c2)c1,inactive,–
NCCCN(CCO)CCO,inactive,–
Cc1ccc(C(C)c2ccc(C)c(C)c2)cc1C,inactive,–
CCN(CC)CCc1nc(-c2ccccc2)no1,inactive,–
CC(=O)c1c(C)c([N+](=O)[O-])c(C(C)(C)C)c([N+](=O)[O-])c1C,inactive,–
CCC(C)N(C)C(=O)c1cc2ccccc2c(-c2ccccc2Cl)n1 (stereo not given),inactive,–
NC[C@H]1O[C@H](O[C@H]2[C@H](O)[C@@H](O[C@H]3O[C@H](CO)[C@@H](O)[C@H](N)[C@H]3O)[C@H](N)C[C@@H]2N)[C@H](O)[C@@H](O)[C@@H]1O,–,1.24% [at 8.39 µM] (inactive)
CC(C)(C)C(=O)OCOP(=O)(COCCn1cnc2c(N)ncnc21)OCOC(=O)C(C)(C)C,inactive,–
CC[C@@H]1C[C@H](N(Cc2cc(C(F)(F)F)cc(C(F)(F)F)c2)C(C)=O)c2cc(C(F)(F)F)ccc2N1C(=O)OC(C)C,inactive,–
O=C(CCN1CCN2CCCC2C1)N1c2ccccc2Sc2ccc(Cl)cc21 (stereo not given),–,0.894% [at 19 µM] (inactive)
CNCC[C@@H](Oc1ccccc1C)c1ccccc1,inactive,–
O=C(Cl)c1ccc([N+](=O)[O-])cc1,inactive,–
CN(C)CC[C@@H](c1ccc(Br)cc1)c1ccccn1,inactive,–
O=C(/C=C/c1ccc(O)c(O)c1)O[C@@H]1C[C@](O)(C(=O)O)C[C@@H](O)[C@H]1O,inactive,–
CCOc1cc(OCC)c(C(=O)CCC(=O)O)cc1OCC,inactive,–
Cl/C(=C\n1cncn1)c1ccc(Cl)cc1Cl,inactive,–
CC(C)NCC(O)c1cc(O)cc(O)c1 (stereo not given),inactive,–
CCCCCCc1ccc(N)cc1,inactive,–
CC[C@]12CCCN3CCc4c(n(c5ccccc45)C(=O)C1)[C@@H]32,inactive,–
Cc1cccc(C(C)(C)C)c1O,inactive,–

SMILES,Potency,caspase-3/7 activation
CC(CN)CCCN (stereo not given),inactive,–
Cc1cc(CC(=O)O)c(C)n1-c1ccc(Cl)cc1,inactive,–
O=C(O)C1CCC(C(=O)O)CC1 (stereo not given),inactive,–
CCCCCCCCC(CO)CCCCCC (stereo not given),inactive,–
CC(C)=CCCC(C)CC=O (stereo not given),inactive,–
CCN(CC)CCNC(C(=O)OCCC(C)C)c1ccccc1 (stereo not given),inactive,–
c1ccc(CNCc2ccccc2)cc1,inactive,–
CC(=O)SCc1ccco1,inactive,–
C1=Cc2ccccc2C1,inactive,–
Cc1cc(C)c(S(=O)(=O)O)cc1N=Nc1cc(S(=O)(=O)O)c2ccccc2c1O,inactive,–
Cc1ccc2c(ccc3ccccc32)c1,inactive,–
CCCCCCOC(=O)CCC,inactive,–
O=C(c1ccccc1)c1ccc2n1CCC2C(=O)O (stereo not given),inactive,–
NCc1ccccc1,inactive,–
C=CC(C)(CCC=C(C)C)OC(=O)c1ccccc1 (stereo not given),inactive,–
CCCCCCCC/C=C\CCCCCCCC(N)=O,inactive,–
C[C@@H](C1=C(CCN(C)C)Cc2ccccc21)c1ccccn1,inactive,–
SC1CCCC1,inactive,–
C=CC(=O)OCC(C)OCC(C)OCC(C)OC(=O)C=C (stereo not given),24.3 µM (active),–
CC(C)(C)C1CCCCC1O (stereo not given),inactive,–
